Reference: PubChem BioAssay AID2530 (National Center for Advancing Translational Sciences (NCATS), 2010)
Results filed as inconclusive are left out. Where a call stands in place of a potency, no number is given. Calls of active or inactive are those of the source. Calls come from the whole dose curve; as a rule, active = well fitted inhibition curve with a large enough effect; inconclusive = small, poorly fitted or top-dose-only effect; inactive = flat fitted curve, though single readings scatter.

Molecular target: Luciferin 4-monooxygenase (Photuris pensylvanica) (UniProt Q27757)
Test: Secondary Assay for Luciferase (Kinase-Glo TM) Inhibition Counterscreen
Description: NIH Chemical Genomics Center [NCGC] Malcolm Walkinshaw, Hugh Morgan, Linda Gilmore University of Edinburgh, UK MLPCN Grant: 1 R03 MH085697-01 NCGC Assay Overview: Luciferase (Kinase-Glo, Promega Corporation) was assayed for its ability to generate light using ATP and luciferin as substrates. The ATP concentration in the assay (10 uM) was within the linear range of enzyme activity for the assay conditions used. This assay was used as an counter screen for human pyruvate kinase M2 isoform.
NCGC Assay Protocol Summary: Four uL of substrate mix (final concentration, 50 mM imidazole pH 7.2, 50 mM KCl, 7 mM MgCl2, 10 uM ATP, 0.01% Tween 20, 0.05% BSA) was dispensed into white 1536 well plates. Twenty-three nL of compound was delivered by a pin tool and 2 uL of luciferase detection mix (Kinase-Glo, Promega)) was added. Following 8-minute incubation at ambient temperature, luminescence was measured by a ViewLux (Perkin Elmer) at 5 seconds exposure/plate. Data were normalized to the controls for basal activity (DMSO only) and 100% inhibition (40 uM SIB 1757) and curve fitting was performed using Hill equation.
Potency is the fitted concentration of half-maximal effect.

| SMILES | Potency |
| --- | --- |
| Cc1ccc(C(=O)n2c(N)nc3ccccc32)cc1 | 11.6 µM (active) |
| C[C@]12CC[C@@H]3c4ccc(O)c(O)c4CC[C@H]3[C@@H]1CC[C@@H]2O | inactive |
